Data published in PubChem BioAssay AID1049 (The Scripps Research Institute Molecular Screening Center, 2008).
About 780 (0.39%) of roughly 200,000 compounds were called active. Shown is part of a subset that was picked to be rich in actives. A number with no mark means an inactive call. No stated cut-off is given here; in the data, active means TR-FRET ratio above about 2000; inactive means the rest.

Test: detection-format interference in TR-FRET ratio – biochemical, artefact control for PPARgamma SRC-2 agonist project, primary screen (AID 1049)
Conditions: TR-FRET artefact counter-screen; at 8 µM; stronger effect = higher value

Compound | TR-FRET ratio
O=c1[nH]c(=O)n(-c2ccccc2)c(O)c1C=NC12CN3CN(CN(C3)C1)C2 | 1500
COc1cc(-n2c(=S)[nH]c3ccc(C)cc3c2=O)c(Cl)cc1Cl | 2140 (active)
Cc1ccc(C)c(NC2=NCCCS2)c1 | 1500
O=C(COC(=O)Cc1ccccc1)Nc1ccc(F)cc1 | 1600
CSC1=NP(=S)(SC)N(C)c2nc3n(c21)CCC3 (stereo not given) | 3350 (active)
OC1/C(=C/c2ccc(C(F)(F)F)cc2)N2CCC1CC2 (stereo not given) | 1710
O=c1c2ccccc2nc(-c2ccccc2)n1-c1ccccn1 | 1550
CCCn1c(C(=O)c2ccccc2OC)nc2ccccc21 | 1400
CN(C)c1nc(N(C)C)nc(N(C#N)CCCl)n1 | 1800
Cc1cccc(-n2c(O)c(C=NC34CN5CN(CN(C5)C3)C4)c(=O)[nH]c2=O)c1 | 1640
